Results from article PMC7862700, “An all-to-all approach to the identification of sequence-specific readers for epigenetic DNA modifications on cytosine”.

Experiments:
Assay in all cases: DAPPL (digital affinity profiling via proximity ligation, sequencing); 10 mM Tris-HCl pH 7.5, 50 mM NaCl, 1 mM DTT, 4% glycerol, room temperature, 30 min; GST-TFs on glutathione beads, 16-mer random dsDNA library, 0.1% formaldehyde crosslink after washing; high values mean tight binding
FEV = target: T1, FEV (Homo sapiens, UniProt Q99581 1-238); conditions: protein: recombinant; tags: N-terminal GST; dsDNA, one strand shown
T1 sequence: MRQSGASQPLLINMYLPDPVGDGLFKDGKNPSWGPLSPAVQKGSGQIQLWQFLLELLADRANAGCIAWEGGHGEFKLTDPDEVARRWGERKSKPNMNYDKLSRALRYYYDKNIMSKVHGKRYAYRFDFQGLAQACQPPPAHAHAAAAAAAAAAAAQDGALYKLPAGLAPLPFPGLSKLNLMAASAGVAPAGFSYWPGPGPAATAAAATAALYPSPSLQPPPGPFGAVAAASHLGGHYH
Procedure, shortened: (§1)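 Human transcription factors were made in yeast as GST fusions, captured on glutathione beads and barcoded with DNA. With a tag-only sample included, the pool was incubated with 200 nmole of a random double-stranded 16-mer DNA library in Tris/NaCl/DTT/glycerol buffer at room temperature for 30 min, then crosslinked with 0.1% formaldehyde after washing, ligated by proximity, amplified and sequenced. For binding signal, each hexamer's read frequency for a factor is divided by its frequency for the tag-only sample.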

ETV5 = ETV5 (Homo sapiens, UniProt P41161 1-510); conditions: protein: recombinant; tags: N-terminal GST; dsDNA, one strand shown
Procedure, shortened: as §1

HSF1 = HSF1 (Homo sapiens, UniProt Q00613 1-529); conditions: protein: recombinant; tags: N-terminal GST; chain copies: 3; dsDNA, one strand shown
Procedure, shortened: as §1

SPIC = target: T2, SPIC (Homo sapiens, UniProt Q8N5J4 1-248); conditions: protein: recombinant; tags: N-terminal GST; dsDNA, one strand shown
T2 sequence: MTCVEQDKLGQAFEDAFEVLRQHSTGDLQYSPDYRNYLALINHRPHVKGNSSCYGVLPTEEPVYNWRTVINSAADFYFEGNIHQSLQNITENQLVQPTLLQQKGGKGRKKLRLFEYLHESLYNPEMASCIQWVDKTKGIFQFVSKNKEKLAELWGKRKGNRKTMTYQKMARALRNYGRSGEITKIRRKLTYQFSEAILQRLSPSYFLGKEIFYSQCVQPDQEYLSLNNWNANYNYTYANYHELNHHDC
Procedure, shortened: as §1

ELF4 = ELF4 (Homo sapiens, UniProt Q99607 1-663); conditions: protein: recombinant; tags: N-terminal GST; dsDNA, one strand shown
Procedure, shortened: as §1

ELK4 = target: T3, ELK4 (Homo sapiens, UniProt P28324-2 1-405); conditions: protein: recombinant; tags: N-terminal GST; dsDNA, one strand shown
T3 sequence: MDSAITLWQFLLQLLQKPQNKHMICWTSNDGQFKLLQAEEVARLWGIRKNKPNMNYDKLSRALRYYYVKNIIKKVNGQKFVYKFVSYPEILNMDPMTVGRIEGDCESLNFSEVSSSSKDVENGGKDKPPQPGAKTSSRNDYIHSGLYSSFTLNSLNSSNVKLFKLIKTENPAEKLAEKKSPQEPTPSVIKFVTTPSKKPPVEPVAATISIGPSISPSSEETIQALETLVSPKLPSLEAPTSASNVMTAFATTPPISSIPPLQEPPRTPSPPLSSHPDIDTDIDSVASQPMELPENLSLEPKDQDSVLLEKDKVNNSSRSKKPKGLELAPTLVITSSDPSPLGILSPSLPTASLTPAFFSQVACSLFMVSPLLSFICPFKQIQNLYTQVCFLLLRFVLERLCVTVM
Procedure, shortened: as §1

ETV2 = target: T4, ETV2 (Homo sapiens, UniProt O00321 1-342); conditions: protein: recombinant; tags: N-terminal GST; dsDNA, one strand shown
T4 sequence: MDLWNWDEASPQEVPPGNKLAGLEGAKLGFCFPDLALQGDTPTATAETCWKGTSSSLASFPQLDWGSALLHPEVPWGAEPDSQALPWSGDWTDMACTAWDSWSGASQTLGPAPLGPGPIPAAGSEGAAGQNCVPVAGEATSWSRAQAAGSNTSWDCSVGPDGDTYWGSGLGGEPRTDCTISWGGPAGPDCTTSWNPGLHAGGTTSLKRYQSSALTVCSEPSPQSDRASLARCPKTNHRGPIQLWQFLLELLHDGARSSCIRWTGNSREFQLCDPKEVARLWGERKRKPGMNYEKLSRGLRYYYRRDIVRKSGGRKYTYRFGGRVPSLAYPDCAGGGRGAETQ
Procedure, shortened: as §1

ELF3 = target: T5, ELF3 (Homo sapiens, UniProt P78545 1-371); conditions: protein: recombinant; tags: N-terminal GST; dsDNA, one strand shown
T5 sequence: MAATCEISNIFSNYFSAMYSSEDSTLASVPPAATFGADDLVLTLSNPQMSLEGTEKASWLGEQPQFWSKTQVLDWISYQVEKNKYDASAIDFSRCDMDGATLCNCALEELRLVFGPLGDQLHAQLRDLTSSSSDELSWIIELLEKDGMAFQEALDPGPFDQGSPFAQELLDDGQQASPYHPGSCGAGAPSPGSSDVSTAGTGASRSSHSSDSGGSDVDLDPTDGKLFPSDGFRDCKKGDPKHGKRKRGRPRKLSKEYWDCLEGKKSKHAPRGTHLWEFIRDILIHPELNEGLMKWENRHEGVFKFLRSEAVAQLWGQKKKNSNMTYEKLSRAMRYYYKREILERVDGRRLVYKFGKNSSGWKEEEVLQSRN
Procedure, shortened: as §1

CRX = CRX (Homo sapiens, UniProt O43186 1-299); conditions: protein: recombinant; tags: N-terminal GST; dsDNA, one strand shown
Procedure, shortened: as §1

Chain of ELF4 (Q99607 whole entry): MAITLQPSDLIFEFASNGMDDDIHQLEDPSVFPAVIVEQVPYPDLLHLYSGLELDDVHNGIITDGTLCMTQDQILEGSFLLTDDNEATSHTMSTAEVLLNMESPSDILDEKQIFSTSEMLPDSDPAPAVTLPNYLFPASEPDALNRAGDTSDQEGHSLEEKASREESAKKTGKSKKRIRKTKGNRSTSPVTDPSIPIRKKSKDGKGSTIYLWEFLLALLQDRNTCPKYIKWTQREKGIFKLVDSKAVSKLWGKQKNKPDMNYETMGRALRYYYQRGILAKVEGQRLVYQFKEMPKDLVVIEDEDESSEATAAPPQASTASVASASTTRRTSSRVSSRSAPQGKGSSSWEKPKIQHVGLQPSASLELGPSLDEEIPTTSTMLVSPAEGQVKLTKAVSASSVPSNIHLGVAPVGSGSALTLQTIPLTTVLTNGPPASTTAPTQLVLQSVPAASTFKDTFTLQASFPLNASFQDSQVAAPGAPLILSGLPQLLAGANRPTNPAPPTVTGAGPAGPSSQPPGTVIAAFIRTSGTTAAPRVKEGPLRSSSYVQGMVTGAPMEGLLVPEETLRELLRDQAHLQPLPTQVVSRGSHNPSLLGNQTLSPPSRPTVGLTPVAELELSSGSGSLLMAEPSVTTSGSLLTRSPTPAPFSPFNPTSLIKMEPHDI
Chain of HSF1 (Q00613 whole entry): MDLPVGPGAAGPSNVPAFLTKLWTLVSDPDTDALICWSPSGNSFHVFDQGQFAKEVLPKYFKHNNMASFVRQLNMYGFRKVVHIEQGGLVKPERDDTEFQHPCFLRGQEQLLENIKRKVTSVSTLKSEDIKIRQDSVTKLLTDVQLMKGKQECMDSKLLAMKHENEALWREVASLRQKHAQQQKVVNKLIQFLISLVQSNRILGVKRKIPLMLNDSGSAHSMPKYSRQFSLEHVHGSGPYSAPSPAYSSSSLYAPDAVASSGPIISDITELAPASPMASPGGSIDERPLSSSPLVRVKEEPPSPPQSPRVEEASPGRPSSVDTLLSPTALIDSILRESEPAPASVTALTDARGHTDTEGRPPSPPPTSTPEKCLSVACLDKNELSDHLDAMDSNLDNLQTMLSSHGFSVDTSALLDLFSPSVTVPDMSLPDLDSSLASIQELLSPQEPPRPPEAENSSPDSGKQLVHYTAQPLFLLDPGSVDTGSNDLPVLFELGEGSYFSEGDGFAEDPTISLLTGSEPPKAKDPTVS
Chain of ETV5 (P41161 whole entry): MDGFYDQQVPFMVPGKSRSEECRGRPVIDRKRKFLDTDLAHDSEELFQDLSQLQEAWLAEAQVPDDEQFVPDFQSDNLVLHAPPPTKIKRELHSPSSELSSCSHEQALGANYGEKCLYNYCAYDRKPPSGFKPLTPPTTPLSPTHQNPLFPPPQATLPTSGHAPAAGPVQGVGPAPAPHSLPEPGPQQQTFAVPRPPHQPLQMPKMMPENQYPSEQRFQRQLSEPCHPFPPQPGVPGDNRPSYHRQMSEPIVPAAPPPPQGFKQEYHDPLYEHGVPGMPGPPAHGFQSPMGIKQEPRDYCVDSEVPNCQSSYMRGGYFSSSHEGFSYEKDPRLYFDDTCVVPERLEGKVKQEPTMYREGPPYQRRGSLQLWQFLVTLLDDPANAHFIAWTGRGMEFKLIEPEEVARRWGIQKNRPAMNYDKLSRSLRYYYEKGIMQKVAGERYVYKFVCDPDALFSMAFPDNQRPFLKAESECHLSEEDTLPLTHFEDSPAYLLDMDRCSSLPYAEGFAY
Chain of CRX (O43186 whole entry): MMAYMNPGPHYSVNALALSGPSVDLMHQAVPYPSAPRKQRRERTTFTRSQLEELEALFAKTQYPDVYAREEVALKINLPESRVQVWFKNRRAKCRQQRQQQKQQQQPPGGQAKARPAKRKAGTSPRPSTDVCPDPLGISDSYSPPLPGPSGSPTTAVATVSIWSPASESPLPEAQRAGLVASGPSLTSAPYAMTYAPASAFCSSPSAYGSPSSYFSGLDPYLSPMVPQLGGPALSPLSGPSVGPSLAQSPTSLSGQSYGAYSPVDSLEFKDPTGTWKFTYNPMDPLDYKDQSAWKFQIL

TTCCTA was tested, and the binding signal (FEV) was 1.62 fold enrichment (6-mer frequency, TF over GST control), the binding signal (ETV5) was 1.79 fold enrichment (6-mer frequency, TF over GST control) and the binding signal (HSF1) was 1.59 fold enrichment (6-mer frequency, TF over GST control). The binding signal (SPIC) was 1.67 fold enrichment (6-mer frequency, TF over GST control), the binding signal (ELF4) was 1.57 fold enrichment (6-mer frequency, TF over GST control) and the binding signal (ELK4) was 1.52 fold enrichment (6-mer frequency, TF over GST control). The binding signal (ETV2) was 1.77 fold enrichment (6-mer frequency, TF over GST control), the binding signal (ELF3) was 1.84 fold enrichment (6-mer frequency, TF over GST control) and the binding signal (CRX) was 1.47 fold enrichment (6-mer frequency, TF over GST control).
